# In the supplement of paper PMC10720658:
# ± gives the standard deviation of the averaged measurements.
# Test system: AEK1 (Tb927.3.2440)
# Assay: percent reduction in TR-FRET probe signal relative to DMSO control; higher = stronger displacement of ATP-site probe (binding)
# Settings: 1 µM; incubation time 1 h
row,SMILES,percent reduction in TR-FRET probe signal [%]
1,Cc1nc(NC(=O)N2CCC[C@H]2C(N)=O)sc1-c1csc(C(C)(C)C)n1,3.71 ± 6.7
2,O=c1ncn2nc(Sc3ccc(F)cc3F)ccc2c1-c1c(Cl)cccc1Cl,9.39 ± 14
3,O=c1sn(-c2cccc3ccccc23)c(=O)n1Cc1ccccc1 [Tideglusib],-35 ± 6.7
